Screens from PubChem BioAssay.
GPR151 activ: human GPR151 activation; PathHunter beta-arrestin GPR151 cells, luminescence; activation, % at 11.2 µM; actives 1% (n = 650,000); in the data active = activation above about 4.9%;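 note: 0% = median of compound wells and 100% = cells with positive control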
FBW7 act: human FBW7 E3 ligase activation, primary screen; Q969H0; actives 0.13% (n = 650,000); AID 1259310; normalized activity (activation), % at 26.1 µM; AlphaScreen FBW7–phospho-cyclin E peptide binding, activator screen; in the data active = normalized activity above about 1.9%;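 note: purified mutant Fbw7 with reduced substrate affinity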
Target sequence (Q969H0 whole entry, looked up): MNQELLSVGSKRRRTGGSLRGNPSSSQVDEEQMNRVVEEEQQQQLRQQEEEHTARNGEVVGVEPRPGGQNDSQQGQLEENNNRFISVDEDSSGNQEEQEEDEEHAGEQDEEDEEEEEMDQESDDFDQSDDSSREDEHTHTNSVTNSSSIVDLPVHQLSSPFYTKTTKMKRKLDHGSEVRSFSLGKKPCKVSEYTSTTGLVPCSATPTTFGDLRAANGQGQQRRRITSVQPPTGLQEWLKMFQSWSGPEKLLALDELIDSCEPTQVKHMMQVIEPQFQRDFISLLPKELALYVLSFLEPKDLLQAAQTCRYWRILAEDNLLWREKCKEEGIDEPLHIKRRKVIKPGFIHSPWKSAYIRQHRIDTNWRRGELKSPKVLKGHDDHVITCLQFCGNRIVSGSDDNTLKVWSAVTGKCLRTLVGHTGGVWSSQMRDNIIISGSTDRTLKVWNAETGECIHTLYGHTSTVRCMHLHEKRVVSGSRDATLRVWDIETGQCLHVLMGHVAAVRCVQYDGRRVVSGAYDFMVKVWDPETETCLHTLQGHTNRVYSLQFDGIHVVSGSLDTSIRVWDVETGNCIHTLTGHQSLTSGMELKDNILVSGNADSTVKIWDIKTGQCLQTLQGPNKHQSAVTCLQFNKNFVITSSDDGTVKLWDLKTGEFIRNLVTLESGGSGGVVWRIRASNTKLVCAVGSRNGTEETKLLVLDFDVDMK
MITF primary: inhibitors of human MITF. O75030. AlphaScreen MITF homodimerization, bead proximity signal. inhibition, % at 2.6 µM. actives 0.91% (n = 650,000); in the data active = inhibition above about 50%;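 note: 0% = vehicle wells with protein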
TEAD-YAP inh: TEAD-YAP interaction inhibition; inhibition, % at 9.12 µM; actives 1.4% (n = 640,000); HEK-TIYL cells, TEAD-Gal4/YAP UAS-luciferase luminescence; AID 1259422; in the data active = inhibition above about 32%;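 note: 0% = median of test compound wells and 100% = reference inhibitor wells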
Starred values were filed as active, the others as inactive. In the library only some 3.5% were active in any assay of this set; here they are far more common.

SMILES	GPR151 activ	FBW7 act	MITF primary	TEAD-YAP inh
COc1ccc(C(NC(=O)C(C)C)c2ccc3cccnc3c2O)cc1 (stereo unspecified)	-1.1	-1.7	50.6*	74.6*
CC(=O)Nc1ccc(Nc2cc(C)nc(-c3ccc(C(=O)N4CCN(C)CC4)cc3)n2)cc1	2.2	0.0	5.5	2.1
CC(=O)c1cccc(-c2nc(NCCc3ccc(O)cc3)c3ncn(-c4ccccc4)c3n2)c1	1.4	0.0	11.5	72.0*
Cc1cc(/C=C2/NC(=O)N(c3cccc(Cl)c3)C2=O)c(C)n1C	-1.4	-0.1	0.6	55.4*
Cc1ccccc1-n1c(=S)sc2c(=O)n(-c3ccccc3)c(SCc3cccnc3)nc21	0.6	-0.1	-0.6	3.0
O=C1CCCC2=C1C(c1ccccc1)Nc1ccc(C(=O)c3ccccc3)cc1N2 (stereo unspecified)	-0.1	0.0	2.2	35.5*
O=C(O)c1ccc(NCN2C(=O)C(=O)c3ccccc32)cc1	-1.0	0.6	17.7	24.2
Cc1cc(NC(=O)Cc2cn(C)c3ccccc23)sn1	-0.5	-0.2	-2.6	22.3
COc1cccc(C(=O)N2CCN(Cc3ccccc3OC)CC2)c1	-0.6	-0.2	0.2	-4.5
COc1ccc(-c2cnn3c(N4CCCCC4CCO)ccnc23)cc1OC (stereo unspecified)	-1.2	-0.5	-6.9	37.6*
CCOC(=O)N1CCN(C(c2ccccn2)c2cc(Cl)c3cccnc3c2O)CC1 (stereo unspecified)	-1.8	0.3	53.4*	-5.4
COc1ccc(-c2cc(N)n(S(=O)(=O)c3cccc4nsnc34)n2)c(OC)c1	2.7	-0.2	9.1	7.8
C=CCN(C(=O)c1ccc2nc(C)c(C)nc2c1)c1ccccc1	1.1	0.0	15.6	6.8
CC(C)Oc1ccc(CNC(=O)c2cc3ccccc3o2)cc1	0.8	0.7	10.9	-22.3
COc1c(OC(C)=O)ccc(/C=N/NC(=O)COc2c(C)ccc(C)c2C)c1[N+](=O)[O-]	1.7	0.6	6.6	51.7*
COc1ccc(Br)cc1/C=C/C(=O)c1ccco1	-0.3	-0.2	-4.4	60.7*
O=C(Nc1ccc(Br)cn1)c1ccc(C2CCCCC2)cc1	1.5	0.6	14.8	10.5
O=C(CCCCCN1C(=O)c2ccccc2C1=O)Nc1ccccc1	-0.2	0.0	2.8	-8.1
COC(=O)c1ccc(NC(=O)CN(C)CCC#N)cc1	2.6	0.0	14.0	5.0
CC(Nc1cc(N2CCN(C(=O)c3ccc(F)cc3)CC2)ccc1[N+](=O)[O-])C12CC3CC(CC(C3)C1)C2 (stereo unspecified)	0.9	0.0	11.1	4.3
COc1cc(OC)c(OC)cc1CNC1CCCc2ccccc21 (stereo unspecified)	0.7	0.0	43.8	4.2
COc1cc(OC)cc(-c2cc3nc4c(c(NCc5cccnc5)n3n2)CCC4)c1	-0.5	-0.1	-3.8	44.7*
Cc1cc(-c2nc(Nc3ccc(-n4cnc(N5CCOCC5)n4)cc3)ncc2Cl)no1	1.5	-0.5	10.6	39.2*
CC(=O)c1cccc(NC(=O)c2ccc(N3CC4CC(C3)c3cccc(=O)n3C4)c([N+](=O)[O-])c2)c1 (stereo unspecified)	0.1	0.0	5.5	0.2
N=c1sc2c(n1CC(=O)c1ccccc1)CCCC2	-11.0	0.2	-9.9	91.0*
SMILES	GPR151 activ	FBW7 act	MITF primary	TEAD-YAP inh
NNc1nc(Nc2ccccc2)nc(Nc2ccccc2)n1	-0.5	-0.8	3.9	35.0*
Nc1[nH]ncc1-c1ccc(NC(=O)C2COc3ccc(F)cc3C2)cc1 (stereo unspecified)	-1.0	-0.1	3.0	46.9*
CCc1ccc(C2NC(=O)NC(C)=C2C(=O)OCc2ccc3c(c2)OCO3)cc1 (stereo unspecified)	-1.4	-0.1	-2.8	54.6*
Nc1c(C(=O)c2ccc(Cl)s2)sc2c1c(=O)[nH]c(=O)n2CC1CCCO1 (stereo unspecified)	-1.1	0.1	10.2	2.6
COc1ccc(C(=O)Nn2c(SCc3ccc(F)cc3)nc3ccccc3c2=O)cc1	2.6	0.0	-8.2	51.6*
CCn1c2ccccc2c2cc(NC(=O)c3cc(OC)cc(OC)c3)ccc21	-1.4	-0.1	12.8	51.9*
CC(=O)c1cccc(-c2nc(NCc3cccnc3)c3ncn(C(C)C)c3n2)c1	4.4	-0.1	2.7	59.2*
COc1ccc(NC(=O)c2cc3ccc(O)cc3oc2=Nc2ccc(C(=O)O)cc2)cc1	-4.1	0.0	6.3	36.2*
Cc1ccc(C)c(-n2nnnc2SCC(=O)N2CCc3ccccc32)c1	-0.1	0.1	-1.3	-0.1
CC(C(=O)N1CCC(CCC(=O)N(C)Cc2ccccc2)CC1)n1cncn1 (stereo unspecified)	0.9	-0.1	-0.8	3.5
Cn1cccc1/C=C(\C(=O)c1ccccc1)N1C=CC=CC1=C(C#N)C#N	-0.4	-0.1	-5.0	61.2*
COc1ccc2cc3c(N)nn(C(=O)c4ccc(F)cc4)c3nc2c1	0.7	0.0	11.3	35.7*
CC(=O)NC(CC(C)C)C(=O)NC(Cc1ccccc1)C(N)=O (stereo unspecified)	0.1	2.5*	5.5	-1.7
CCOc1cccc(/C=C2/NC(=S)NC2=O)c1O	-2.1	0.2	11.3	51.4*
O=c1cc(-c2nc3ccccc3s2)oc2ccccc12	-2.8	-0.3	14.4	-23.0
O=C(CSc1nnc(-c2ccccn2)n1-c1ccccc1Cl)Nc1nccs1	-0.1	0.0	-1.6	58.9*
Cc1ccccc1Nc1nc(Cl)c(C=O)s1	-0.4	0.3	6.4	39.9*
CCOC(=O)CC(=O)CN1C(=O)c2ccccc2S1(=O)=O	2.1	0.0	14.6	-5.3
Cc1nc2c(c(C)c1CCC(=O)N1CCCCCC1)c(=O)n(C)c(=O)n2C	-0.4	0.1	-0.3	50.7*
O=C(COc1ccccc1)Nc1ccc(N2CCC(NCCN3CCNC3=O)CC2)cc1	0.3	-0.1	1.0	9.1
COc1cc(C(=O)NNC(=O)c2cccc(Cl)c2)cc(OC)c1OC	4.1	0.0	0.3	5.2
CCN1CCN(C(=O)c2cc(C(C)C)n(-c3nc4ccccc4s3)n2)CC1	-0.2	-0.3	-3.9	81.4*
O=C1CSC(=O)N1Cc1c(Cl)cccc1Cl	0.1	2.2*	19.0	13.7
COc1ccc(C(=O)Cn2c(=N)n(C)c3ccccc32)cc1	-0.1	0.3	-5.3	-79.0
CC1=C(C(=O)OCc2ccc3c(c2)OCO3)C(c2cc3c(cc2Br)OCO3)NC(=O)N1 (stereo unspecified)	1.0	0.0	-8.6	1.4
O=c1c(O)c(-c2cc(O)c(O)c(O)c2)oc2cc(O)cc(O)c12	0.1	-0.1	81.7*	1.6
COc1ccc(NC(=O)c2cc(C(C)C)n(-c3nc4ccccc4s3)n2)c(OC)c1	-1.6	0.1	-5.0	63.5*
COCc1ccc(C(=O)N2CCOc3ccc(CN4CCCC(CO)C4)cc3C2)o1 (stereo unspecified)	-1.3	0.1	8.1	10.5
Cc1ccccc1-n1nc2c(c1NC(=O)c1cc([N+](=O)[O-])ccc1Cl)CSC2	-0.1	-0.1	11.0	74.3*
CCCC1=NN2C(=O)CC(=O)N=C2S1	0.4	0.7	12.4	0.6
